Assay outcomes deposited in PubChem by National Center for Advancing Translational Sciences (NCATS).
Only some compounds are listed: those with a hit (about 2.3% of all), similar ones and a draw of the others.
ATXN2 expr inh: Primary qHTS for Inhibitors of ATXN expression; HEK-293 ATXN2-luciferase reporter, luminescence, 24 h; Potency, µM (doses to about 57 µM), inactives show top-dose activity change, negative = inhibition, most hits filed as inhibitors; actives 0.72% (n = 360,000); also: % is scaled to controls: 0 for no effect and ±100 for the full control effect; nearly all actives have a fitted effect of over 55% in size
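ATXN2-luciferase reporter cells (luciferase flanked by upstream and downstream ATXN2 gene portions) were treated 24 h at 37 °C with compounds at up to 57 uM. SteadyGlo luminescence gave expression; GF-AFC fluorescence gave viability.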
HepG2 tox: qHTS for Inhibitors of TGF-b: Cytotox Counterscreen | AID 588856, 2011 | actives 0.76% (n = 410,000) | HepG2 CAGA-GFP viability, ATP luminescence, 18 h | Potency, µM (top dose mostly 46.1 µM), without a hit: top-dose activity change, negative = cytotoxicity, actives largely listed as cytotoxic
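CellTiter-Glo luminescence gave cytotoxicity after 18 hours at 37 degrees C. The cells were HepG2 CAGA-GFP in 1% FBS DMEM, stimulated with 500 pg/mL TGF-beta after compound addition. %Activity was normalised to no-cell wells (complete cell-killing) and DMSO (no toxicity), and curves were fitted and classified.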
TGFb SMAD3 inh: qHTS for Inhibitors of TGF-b; Potency, µM (doses to about 46.1 µM), inactives show top-dose activity, negative = inhibition, hits mostly inhibitors; actives 1.2% (n = 410,000); HepG2 CAGA-GFP TGF-b/SMAD3 reporter, GFP fluorescence, 18 h; TGF-beta stimulated, 500 pg/mL final; also: % is scaled to controls: 0 for no effect and ±100 for the full control effect; nearly all actives have a fitted effect of over 65% in size
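First, reporter cells (HEPG2 CAGA-GFP) rested 2 h at 37 degrees C. Next, compounds were pinned in and TGF-beta added to 500 pg/mL final. After 18 h, GFP was imaged per cell and summed per well.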
S2 tox: Viability Counterscreen for Primary qHTS for Inhibitors of ATXN expression. AID 651635, 2014. Potency, µM (highest dose often 56.7 µM), hits mostly cytotoxic. S2 cells (HEK-293 line with an ATXN2-luciferase reporter) viability, CellTiter-Fluor protease fluorescence, 24 h. actives 0.49% (n = 400,000); also: nearly all actives have a fitted effect of over 40% in size
The depositor's hits bear a star; ! = not confirmed by another sample. Calls follow the shape of the dose curve; as a rule, active = well fitted curve in the direction sought with a large enough effect; inconclusive = small, poorly fitted or top-dose-only effect, or another doubt; inactive = no such curve, though single readings can be large; an effect the other way counts as inactive or inconclusive. Potency is read from the fitted curve at half-maximal effect.

For Cc1ccc([N+](=O)[O-])cc1NC(=O)c1ccc2c(c1)OCO2 the results were HepG2 tox 1%, TGFb SMAD3 inh -13% and S2 tox inactive.
For CC(C)(C)n1ncc2c(=O)n(Cc3ccc(C(F)(F)F)cc3)cnc21 the results were HepG2 tox -33% and TGFb SMAD3 inh -23%.
For CCN(CC)CCOc1ccc2c(c1)C(=NO)c1cc(OCCN(CC)CC)ccc1-2 the results were ATXN2 expr inh 11µM*, HepG2 tox -72%, TGFb SMAD3 inh 11µM* and S2 tox 8.9µM*.
`O=C(C[C@H]1C/C=C\C[C@H](NC(=O)OCC2c3ccccc3-c3ccccc32)C(=O)O[C@H](c2ccccc2)CNC1=O)N[C@H](CO)Cc1ccccc1` gave ATXN2 expr inh inconclusive, HepG2 tox -47%, TGFb SMAD3 inh 16µM* and S2 tox inconclusive.
`CCOC(=O)/C=C(\C)Sc1cc(O)c2ccccc2c1O` gave HepG2 tox 5.6µM*, TGFb SMAD3 inh 3.2µM* and S2 tox inconclusive.
`COc1cc(C#Cc2c(-c3cncn3C)n(C)c3ccc(-c4cc(OC)c(OC)c(OC)c4)cc23)cc(OC)c1` gave ATXN2 expr inh inconclusive, HepG2 tox -14%, TGFb SMAD3 inh inconclusive and S2 tox inactive.
O=P(O)(O)OC(Cn1cncn1)(Cn1cncn1)c1ccc(F)cc1F was read as S2 tox inactive.
For CCN1CCN(Cc2ccc(NC(=O)c3cc(NC(=O)C(=O)c4c[nH]c5ccccc45)cc(OC)c3)cc2C(F)(F)F)CC1 the results were ATXN2 expr inh 14µM*!, HepG2 tox 11µM*!, TGFb SMAD3 inh inconclusive and S2 tox 16µM*.
Screening CC1=NNC(=O)/C1=C\c1cn(-c2ccccc2)nc1-c1ccccc1 returned ATXN2 expr inh inconclusive, HepG2 tox 10µM*, TGFb SMAD3 inh 8.9µM* and S2 tox 27µM*.
Cc1ccc(N(Cc2cc(=O)[nH]c3ccccc23)C(=O)CCl)c(C)c1 was read as ATXN2 expr inh inconclusive, HepG2 tox 22µM*, TGFb SMAD3 inh 18µM* and S2 tox inconclusive.
`COc1ccc(OCCn2c(CCNC(=O)C3CCCCC3)nc3ccccc32)cc1` gave HepG2 tox -21% and TGFb SMAD3 inh -2%.
For CCCn1ccc2c(OCC(=O)Nc3ccc(OC)c(OC)c3)cccc2c1=O the results were ATXN2 expr inh inconclusive, HepG2 tox -18%, TGFb SMAD3 inh -26% and S2 tox inconclusive.
COc1ccc(CCNc2nc(SCc3ccc(Cl)cc3)nc3ccccc23)cc1OC was read as HepG2 tox -15% and TGFb SMAD3 inh 0%.
For O=C(Nc1nc2cc3c(cc2s1)OCO3)C1=COCCO1 the results were ATXN2 expr inh inconclusive, HepG2 tox 8.9µM*, TGFb SMAD3 inh -3% and S2 tox inactive.
`Cc1cc(C)cc(OCC(=O)Nc2cccc(-c3nc4ccccc4[nH]3)c2)c1` gave ATXN2 expr inh -20%, HepG2 tox -62%, TGFb SMAD3 inh inconclusive and S2 tox inconclusive.
`CC1CCCC(NCC(O)COC(c2ccc(F)cc2)c2ccc(F)cc2)C1C` (stereo not drawn) gave ATXN2 expr inh inconclusive, HepG2 tox 22µM*, TGFb SMAD3 inh inconclusive and S2 tox inconclusive.
For O=C(CCCN1C(=O)/C(=C/c2ccccc2Cl)SC1=S)Nc1ccccn1 the results were ATXN2 expr inh 17µM*, HepG2 tox -15%, TGFb SMAD3 inh inconclusive and S2 tox inactive.
For CCCCn1nnnc1C(c1cc2ccccc2o1)N(CCN(C)C)Cc1ccccc1 (stereo not drawn) the results were ATXN2 expr inh 32µM*.
`S=C(NCCSCc1ccc(Cl)cc1Cl)Nc1ccccc1` gave ATXN2 expr inh -10%, HepG2 tox -63%, TGFb SMAD3 inh inconclusive and S2 tox inactive.
O=C(NCC1CN(c2ccc(N3CCOCC3=O)cc2)C(=O)O1)c1ccc(Cl)s1 (stereo not drawn) was read as ATXN2 expr inh -20% and S2 tox inactive.
O=C(O)Cn1cnnn1 was read as ATXN2 expr inh 3% and S2 tox inactive.
Screening C[n+]1ccnc2ccccc21 returned HepG2 tox -105% and TGFb SMAD3 inh 5µM*.
For Cc1csc(N/N=C/c2ccccn2)n1 the results were ATXN2 expr inh 14µM*, HepG2 tox -27% and TGFb SMAD3 inh inconclusive.
`O=C(CCCN1C(=O)/C(=C/c2ccccc2Cl)SC1=S)Nc1cccnc1` gave ATXN2 expr inh inconclusive, HepG2 tox -1%, TGFb SMAD3 inh -1% and S2 tox 14µM*.
CCOCc1cc(CN2CCN(c3cccc(C(F)(F)F)c3)CC2)c(O)c2ncccc12 was read as HepG2 tox -36% and TGFb SMAD3 inh 2.8µM*.
`Cn1c(=S)c2[nH]c(SCC3CCCO3)nc2n(C)c1=O` (stereo not drawn) gave ATXN2 expr inh -25%, HepG2 tox 11µM*, TGFb SMAD3 inh inconclusive and S2 tox inactive.
`COc1cc(O)c2c(c1)C1OC1C[C@H](O)[C@H](O)C(=O)C=CC[C@H](C)OC2=O` (stereo partly drawn) gave ATXN2 expr inh 6.9µM*.
Screening CC1(C)N=C(N)N=C(N)N1c1ccc(Cl)cc1 returned S2 tox inactive.
Screening CC(=O)n1cc(N(C(=O)CCl)c2ccc([N+](=O)[O-])cc2)c2ccccc21 returned ATXN2 expr inh inconclusive, HepG2 tox 10µM*, TGFb SMAD3 inh inconclusive and S2 tox 28µM*.
`CC(C)(C)OC(=O)[C@H](Cc1ccccc1)NC(=O)c1[nH]cnc1C(=O)N[C@@H](Cc1ccccc1)C(=O)OCc1ccccc1` gave ATXN2 expr inh 3%, HepG2 tox -5%, TGFb SMAD3 inh inconclusive and S2 tox inconclusive.
For COc1ccc(NC(=O)CCS(=O)(=O)c2nc(-c3cccs3)cc(C(F)(F)F)n2)cc1 the results were HepG2 tox -89% and TGFb SMAD3 inh 10µM*.
`C=CCc1cccc(/C=N/NC(=O)CNc2cccc3ccccc23)c1O` gave ATXN2 expr inh inconclusive, HepG2 tox -100%, TGFb SMAD3 inh inconclusive and S2 tox inconclusive.
`COc1ccc(-c2nc(SCCOc3ccccc3Cl)n3[nH]c(=O)cc3n2)cc1` gave ATXN2 expr inh -7%, HepG2 tox -21%, TGFb SMAD3 inh inconclusive and S2 tox inactive.
For CC(C)c1ccc(O)c(NC(=S)NC(=O)c2ccc3c(c2)OCO3)c1 the results were ATXN2 expr inh 36%, HepG2 tox -84%, TGFb SMAD3 inh 14µM* and S2 tox inactive.
`COC(C(=O)C(O)C(C)O)C1Cc2cc3cc(OC4CC(OC5CC(O)C(O)C(C)O5)C(O)C(C)O4)c(C)c(O)c3c(O)c2C(=O)C1OC1CC(OC2CC(OC3CC(C)(O)C(O)C(C)O3)C(O)C(C)O2)C(O)C(C)O1` (stereo not drawn) gave HepG2 tox 23% and TGFb SMAD3 inh 0.63µM*.
Screening S=C1SCN(Cc2ccccc2)CN1Cc1ccccc1 returned ATXN2 expr inh -18%, HepG2 tox -52%, TGFb SMAD3 inh inconclusive and S2 tox inactive.
`N#CCSc1ncnc2ccccc12` gave ATXN2 expr inh -12%, HepG2 tox -13%, TGFb SMAD3 inh -28% and S2 tox inactive.
